TWEAK-Fn14 inh: inhibitors of TWEAK-Fn14 signaling, primary screen, luciferase reporter cells, uHTS; actives 2% (n = 360,000); TWEAK-stimulated Fn14 reporter cells, luciferase luminescence, 8 h; inhibition, % at 10 µM; in the data active = inhibition above about 50%
Shn3 3UTR inh: reduction of Shn3 3'UTR firefly luciferase signal, primary screen, Schnurri-3 inhibitor project, cell-based, Clone20 osteoblasts, set 2 | inhibition, % at 12.5 µM | actives 0.52% (n = 360,000) | Clone20 osteoblast Shn3 3'UTR firefly luciferase, 24 h | AID 588674, 2011;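 active = mean inhibition of at least 75% with every replicate also reaching 75%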;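 note: 0% = median of neutral control wells and 100% = pilot-screen positive control compound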
MITF TRPM1 inh: inhibitors of MITF-dependent TRPM1 promoter reporter, primary screen, cell-based, SK-MEL-5, single point, luciferase. SK-MEL-5 TRPM1 promoter luciferase, 24 h. inhibition, % at 12.5 µM. actives 0.83% (n = 330,000);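 active = mean inhibition across replicates of 60% or more, whatever share of single replicates reaches that level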
EBV LMP1 NFkB: EBV LMP1-driven NF-kappaB luciferase reporter inhibitors, primary screen, cell-based, luminescence, single point. LMP1-induced NF-kappaB luciferase reporter cells. inhibition, % at 12.5 µM. actives 0.69% (n = 350,000). AID 504558, 2011; in the data active = inhibition above about 41%;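 note: 0% = neutral control wells and 100% = reference inhibitor control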
TROY signal inh: inhibitors of TROY-driven NF-kB signaling, primary screen, Q293 LMP1-TROYcd cells, NF-kB luciferase, uHTS; Q293 LMP1-TROYcd NF-kB luciferase reporter, 4 h; inhibition, % at 10 µM; actives 0.98% (n = 360,000);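 active = compounds whose plate-normalised and pattern-corrected inhibition of the luciferase reporter signal at the single screening dose is 50% or more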
Peg3 promoter: Peg3 promoter-driven luciferase inhibitors, primary screen, cell-based, HeLa, luciferase luminescence; HeLa PEG-Prom luciferase reporter, overnight; inhibition, % at 20 µM; actives 1.7% (n = 360,000); AID 588405, 2011;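 active = inhibition of at least 50% at 20 µM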
Starred values were filed as active, the others as inactive; x = not tested or not shown. Only some compounds are listed: those with a hit (about 4.1% of all), similar ones and a draw of the others.

SMILES	TWEAK-Fn14 inh	Shn3 3UTR inh	MITF TRPM1 inh	EBV LMP1 NFkB	TROY signal inh	Peg3 promoter
CCOC(=O)/C(C#N)=N/Nc1ccc(S(=O)(=O)N2CCc3ccccc32)cc1	36	5	5	-5	52*	27
CCOC(=O)C1(Cc2cccc(OC)c2)CCCN(C(=O)c2cc(CC(C)C)[nH]n2)C1 (stereo not drawn)	-13	-57	-66	-24	-57	-239
O=C(Nc1ccsc1C(=O)O)c1cccc(C(F)(F)F)c1	2	-75	x	-29	-31	-107
CCCC[n+]1ccn(C2=C([O-])c3ccccc3C(=O)/C2=N\S(=O)(=O)c2ccc(Br)cc2)c1	16	45	94*	8	-12	9
CCCOc1cccc(-c2cc(C(=O)N/N=C/c3cccnc3)c3ccccc3n2)c1	-29	-19	-3	x	21	-44
COc1ccc(NC(=O)CN(C)C(=O)c2cccnc2Sc2ccc(C)c(C)c2)cc1	-16	10	2	-10	-14	21
COc1ccc2c(c1)-c1c(ssc1=S)C(C)(C)N2S(=O)(=O)c1ccc(C)cc1	21	27	8	-10	21	45
COC(=O)c1ccc(CN2C(=O)NC3(CCCCC3C)C2=O)o1 (stereo not drawn)	53*	8	-2	2	x	18
CCOc1ccc(S(=O)(=O)N2CCCCC2)cc1NC(=O)Cc1cccc(C(F)(F)F)c1	23	24	16	0	10	10
CCc1nn2c(NCCOC)cc(C)nc2c1-c1ccc(F)cc1	24	7	-4	-6	-3	7
CN1CCN(Cc2cc(Cl)c3cccnc3c2OC(=O)c2cccs2)CC1	-3	14	30	11	-2	9
COP(C)(=O)c1c(C)nn(-c2ccccc2)c1C (stereo not drawn)	69*	-4	-3	-3	x	-5
Cc1ccc(C)c2nc3sc(C(=O)N4CCOCC4)c(N)c3cc12	-23	-14	-43	-26	-8	-223
COc1ccc(N2CCN(S(=O)(=O)c3cc4c(cc3C)NC(=O)CO4)CC2)cc1	-20	-5	x	2	-6	-21
Cc1cccc(C)c1NC(=O)COc1ccc2c(C)c(Cc3ccccc3)c(=O)oc2c1C	-37	8	13	-2	7	73*
CC#CC[N+](C)(C)CCCCCCCCCCCC	20	77	65*	25	45	59*
CCOCCCNCc1ccc(OC)cc1	18	-3	2	-1	-11	19
OCC1OC(n2ccc3c(SCc4ccccc4)ncnc32)C(O)C1O (stereo not drawn)	-18	-59	-51	-26	-44	-289
CCCCCCN1C[C@@H](n2cc(-c3ccc(F)cc3)nn2)[C@H](O)C[C@@H]1c1ccc(OC)cc1	14	31	x	-3	4	61*
O=Cc1ccc(N2CCCC2)c([N+](=O)[O-])c1	2	-5	5	1	-27	12
c1ccc2sc(NN=C3CCCCCC3)nc2c1	76*	17	3	1	76*	-100
C=CCNc1nc(-c2cc3ccccc3o2)cs1	-17	-21	-6	2	-36	-170
COc1ccc(Cl)cc1-c1cc(C(=O)NC2CCCCC2)[nH]n1	-26	-74	x	x	-17	-73
O=C(Cc1cccs1)Nc1nc2c(ccc3ccccc32)s1	50*	2	10	-4	-5	-100
CC(NC(=O)C12CC3CC(C)(CC(C)(C3)C1)C2)c1ccncc1 (stereo not drawn)	7	8	12	26	8	6
SMILES	TWEAK-Fn14 inh	Shn3 3UTR inh	MITF TRPM1 inh	EBV LMP1 NFkB	TROY signal inh	Peg3 promoter
O=C(c1cc(-c2cccc(O)c2)on1)N1CCN(C(c2ccccc2)c2ccccc2)CC1	36	44	-1	-6	30	82*
O=C(CN1C(=O)c2ccccc2S1(=O)=O)Nc1ncc(Cl)cc1Cl	75*	39	38	41*	55*	58*
CCOC(=O)N1CCN(Cc2nc3cc(NC(=O)CC(C)C)ccc3n2CC)CC1	-9	15	2	4	-8	18
COc1cccc(N2CCN(C(=O)CC(C)(C)CC3=NS(=O)(=O)c4ccccc4N3)CC2)c1	15	70	-2	8	9	31
CNC(=O)COC(=O)c1c2c(nc3ccccc13)CCC2	-6	1	-10	-11	18	3
CCC(=O)c1ccc(OCC(=O)OCC(=O)c2cc(C)n(C)c2C)cc1	5	4	6	0	-1	2
Cc1c(C(=O)Nc2ccncc2)sc2nc(-c3ccccc3)cn12	68*	55	x	6	28	-45
CCN(CC)c1nc(Oc2ccc(C(=O)OC)cc2)nc(N2CCOCC2)n1	-7	50	9	52*	17	-6
Cc1ccc(C)c(Oc2cc(NC(=O)CCCn3nc(C)c([N+](=O)[O-])c3C)cc([N+](=O)[O-])c2)c1	73*	74	9	4	44	27
N#Cc1cc(NC(=O)c2ccc(Cl)cc2)ccc1Sc1ccccc1	64*	42	x	x	50*	42
CC(=O)Oc1ccc(Cn2c(C)c(C(=O)NCc3ccc4c(c3)OCCO4)sc2=O)cc1	6	-2	x	x	67*	10
Cc1ccc(N(NC(=O)C(O)(c2ccccc2)c2ccccc2)C(=O)CCl)cc1	46	3	29	-4	-12	103*
Cn1nc(-c2ccc(N3CCOCC3)c(NS(=O)(=O)c3ccc(Cl)cc3)c2)c2ccccc2c1=O	61*	-59	18	4	x	24
CC(C)C(C)NC(=O)COc1ccc(-c2ccccc2)cc1 (stereo not drawn)	-18	14	-9	10	-34	-32
CCOC(=O)C1CCCN(C(=O)c2ccc3nc(-c4cccc(OC)c4)oc3c2)C1 (stereo not drawn)	46	-67	-25	-11	68*	-25
CC(C)(O)C#Cc1ccc([C@@H]2C[C@H]3CN(c4ccccc4)C(=O)[C@]34CCCN24)s1	19	95*	45	54*	2	103*
O=C(/C=C/c1ccc(Br)cc1)NCCCn1ccnc1	-7	7	0	-23	-1	-18
Cc1nnc(NC(=O)C2CCCN2C(=O)Nc2ccccc2)s1 (stereo not drawn)	12	10	-5	-5	-4	-2
CCOc1ccc(NC(=S)C(C#N)=C2N(C)c3ccccc3N2C)cc1	2	5	-13	-10	7	4

Source: PubChem BioAssay (several laboratories)
